EphB4 ephrin blk: EphB4-ephrin-B2 interaction antagonism; hit rate 0.15% among 97,000; EphB4 LBD / TNYL-RAW-Alexa532 peptide, fluorescence polarization; AID 720; inhibition, % at 7 µM; P54760;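 active = inhibition above the screen-wide mean inhibition plus 3 SD, cut at about 15% in these data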
CYP2C9 inhib: blocks human cytochrome P450 2C9; P11712; CYP2C9 Supersomes, luciferin-H conversion, luminescence; inhibition, % at 5 µM; hit rate 20% among 96,000; AID 777;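 active = blocking of liver enzyme CYP2C9 beyond about 50% at 5 µM, limit read from the data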
Target sequence (P11712 whole entry, looked up): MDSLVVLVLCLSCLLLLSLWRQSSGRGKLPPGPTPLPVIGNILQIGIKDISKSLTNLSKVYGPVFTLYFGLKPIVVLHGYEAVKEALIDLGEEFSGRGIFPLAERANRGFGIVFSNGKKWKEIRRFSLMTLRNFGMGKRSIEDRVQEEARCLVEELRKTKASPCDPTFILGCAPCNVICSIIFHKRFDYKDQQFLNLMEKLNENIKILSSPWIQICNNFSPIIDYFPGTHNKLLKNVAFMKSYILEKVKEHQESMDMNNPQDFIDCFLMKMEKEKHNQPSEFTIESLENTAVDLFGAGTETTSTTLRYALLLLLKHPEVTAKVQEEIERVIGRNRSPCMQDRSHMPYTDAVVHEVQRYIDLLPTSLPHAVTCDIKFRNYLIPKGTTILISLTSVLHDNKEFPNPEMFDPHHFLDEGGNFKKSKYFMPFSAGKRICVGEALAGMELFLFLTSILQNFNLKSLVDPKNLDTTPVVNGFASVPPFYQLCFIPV
CYP2C9 act: activators of human CYP2C9. P11712. recombinant CYP2C9, luciferin-H conversion, luminescence; stronger effect = higher value; factor 1 = untreated enzyme, 0 = blocked. activation factor at 5 µM. hit rate 1.4% among 96,000;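 active = activation factor of 2 or more for CYP2C9 at a 5 µM dose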
CYP2C19 act: increases human CYP2C19 enzyme activity. P33261. recombinant CYP2C19, luciferin-H EGE luminescence; stronger effect = higher value; 0 = fully inhibited enzyme, 1 = untreated enzyme. 96,000 tested, under 10 active. activation factor at 5 µM;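 active = activation factor of at least 2 at 5 µM in the primary screen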
CYP2C19 inh: human CYP2C19 inhibition; CYP2C19 Supersomes, luciferin-H EGE luminescence, 30 min; inhibition, % at 5 µM; hit rate 21% among 96,000;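 active = CYP2C19 inhibition above a set limit at 5 µM in the primary screen, cut at about 50% in these data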
A number is an active result; . = inactive; / = not tested or not shown. In the library only some 27% were active in any assay of this set; here they are far more common.

SMILES	EphB4 ephrin blk	CYP2C9 inhib	CYP2C9 act	CYP2C19 act	CYP2C19 inh
COc1ccc(-c2c(S(=O)(=O)c3ccccc3)cnn2-c2ccccc2)cc1	.	51	.	.	97
COC(=O)CSc1nc(C(C)C)nc2ccccc12	.	.	.	.	80.0
Nc1ccc(NC(=O)c2cccs2)c(Cl)c1	.	.	.	.	.
Cc1cccc(NC(=O)/C(=C\c2ccco2)NC(=O)c2cccs2)c1	.	.	.	.	.
CC1=C(C)C(=O)N(c2ccc(C(=O)O)cc2)C1=O	.	.	.	.	.
Cc1sc2nc(C3CC3)nc(SCC(=O)NCc3ccco3)c2c1C	.	.	.	.	84
Cc1sc(NC(=O)c2cccs2)c(C(N)=O)c1C	.	81.3	.	.	65.9
Clc1ccc(CSc2nnc(-c3cccnc3)n2Cc2ccco2)c(Cl)c1	.	62.1	.	.	75.4
O=C(Nc1ccc(NC(=O)C2CCCCC2)cn1)c1ccco1	.	.	.	.	.
COc1ccc2c(c1)[nH]c1c(=O)n(CCN(C)C)cnc12	.	.	.	.	.
Cc1ccc(C(=O)C(OC(=O)CNS(=O)(=O)c2ccccc2)c2ccccc2)cc1 (configuration not stated)	.	55	.	.	.
CCn1c(SCc2nnc(-c3ccccc3)o2)nc2c1c(=O)n(C)c(=O)n2C	/	.	.	.	.
Cc1cccc(SCc2noc(C(=O)NCC3CCCO3)c2C(=O)O)c1 (configuration not stated)	.	.	.	.	.
O=C(Cc1cccc2ccccc12)NNC(=O)Nc1cccc(Cl)c1	.	.	2.2	.	55.6
CN(Cc1ccccc1)C(=O)Cn1cccc1C(=O)c1ccccc1	.	.	.	.	70
O=C1NN(c2ccccc2)C(=O)C2C3C=CC(C4CC34)C12 (configuration not stated)	.	.	.	.	.
CC(=O)NC(C)c1nc2ccccc2n1C(C)C (configuration not stated)	.	.	.	.	.
CCC(=O)N/C=C/n1cnc2cc(C(F)(F)F)ccc21	.	.	.	.	80.5
Cc1ccc2cc(CN(CC3CCCO3)C(=O)C(C)C)c(=O)[nH]c2c1 (configuration not stated)	.	/	/	/	/
CCCC(=O)C1=C(O)C(C(=O)OC)C(C)(C)CC1=Nc1cccc2ccccc12 (configuration not stated)	.	/	/	/	/
Cc1ccc2nc(SCC(=O)Nc3cc(C)on3)[nH]c2c1	.	78	.	.	76
Cc1nn2c(C(F)(F)F)cc(-c3ccc(Cl)cc3)nc2c1C(=O)N1CCOCC1	.	.	.	.	.
CC(C)C(NC(=O)C1CCCCC1)C(=O)Nc1ccncc1 (configuration not stated)	.	92.2	.	.	95.9
C=CCc1cccc(/C=N/c2ncccc2O)c1O	.	.	.	.	.
Cc1ccc(-n2c(C)cc(C(=O)CSc3nncs3)c2C)cc1	/	89.5	.	.	99.5
SMILES	EphB4 ephrin blk	CYP2C9 inhib	CYP2C9 act	CYP2C19 act	CYP2C19 inh
CCCNC(=O)Cn1c(=O)oc2ccccc21	.	.	.	.	74
Cc1ccc(OCC(=O)N/N=C/C=C/c2ccco2)cc1	.	.	.	.	.
CCN(CC)S(=O)(=O)c1ccc2oc(SCC3CN=C(c4ccc(OC)cc4)S3)nc2c1 (configuration not stated)	.	78.8	.	.	.
CCOC(=O)c1c(CN2CCN(C)CC2)n(C)c2cc(Br)c(OC)cc12	/	55.8	.	.	.
Cc1ccccc1N(CC(=O)N/N=C/c1ccc(N(C)C)cc1)C(=O)c1ccccc1	.	93.3	.	.	88.9
COc1cccc(Cn2cnc3c(NS(=O)(=O)c4cc(Cl)ccc4Cl)c(C)c(C)cc32)c1	.	53.1	.	.	.
CCCNC(=O)NC(=O)COC(=O)c1ccc(OC)c(S(=O)(=O)N2CCCc3ccccc32)c1	.	95	.	.	.
COc1cccc(C(=O)CSc2nnc(-c3cc(OC)c(OC)c(OC)c3)o2)c1	.	.	.	.	.
CCOC(=O)c1[nH]c(C)c(C(=O)NCc2ccccn2)c1C	.	/	/	/	/
Cc1ccc(OCC(=O)NCc2ccccn2)cc1	.	.	.	.	76
Cc1ccc(C(O)c2nc3ccccc3n2C(C)C)cc1 (configuration not stated)	.	.	.	.	92.2
CCCC(=O)C1=C(O)C(C(=O)OC)C(C)(C)CC1=Nc1ccccc1 (configuration not stated)	.	82.1	.	.	86.8
COc1ccc(-c2nsc(SCC(=O)Nc3cc(C)on3)n2)cc1	.	54.0	.	.	.
O=C(Nc1cccc(Cl)c1)c1csc(-c2ccccc2)n1	.	58	.	.	.
COc1ccc2[nH]c(=O)c(CN(C(=O)c3cccnc3)c3ccccc3OC)cc2c1	.	.	.	.	.
CCn1c(CNC(=O)c2cccc(C)c2)nnc1SCC(=O)NC1CCCCC1C (configuration not stated)	.	.	.	.	.
CC(C)CNC(=S)NNC(=O)c1csc2c1CCCC2	.	.	.	.	.
COC(=O)CCC(=O)Nc1cccc(C(=O)Nc2cccc(Cl)c2)c1	.	.	.	.	.
O=C(NCCc1ccccc1)c1ccncc1	.	.	.	.	77.6
CC(Sc1nnnn1-c1ccccc1)C(=O)Nc1ccc(Cl)cn1 (configuration not stated)	.	79.5	.	.	87.4
CCn1c(SCC(=O)N2CCCC2)nc2ccccc2c1=O	.	.	.	.	.
CCn1cc(C(=O)NCCCN2CC(C)CC(C)C2)c(=O)c2cc(S(=O)(=O)N(C)C)ccc21 (configuration not stated)	.	.	.	.	.
CN(C)S(=O)(=O)Oc1cccc(C(=O)Nc2ccccc2Cl)c1	.	51.8	.	.	52.5
Cc1ccc(CN(Cc2cc3cccc(C)c3[nH]c2=O)C(=O)N(C)C)cc1	/	.	.	.	51.6
COc1ccc(S(=O)(=O)CC(O)CN2CCCC2=O)cc1 (configuration not stated)	.	.	.	.	.
SMILES	EphB4 ephrin blk	CYP2C9 inhib	CYP2C9 act	CYP2C19 act	CYP2C19 inh
COc1ccc(C2OC(=O)CC2C(=O)NC2CCCCCC2)cc1OC (configuration not stated)	.	.	.	.	.
CC(C)Cc1cc(C(=O)NCc2cccs2)no1	/	.	.	.	79.6
CC(=O)Nc1ccc(NC(=O)CN(c2ccccc2Cl)S(C)(=O)=O)cc1	.	.	.	.	.
COc1cccc(C(=O)NCC2CCN(c3ccc(S(=O)(=O)N4CCOCC4)cc3)CC2)c1	.	55	.	.	56
COc1ccccc1NC(=S)NNC(=O)c1ccc(Cl)cc1Cl	.	/	/	/	/
COc1ccc(S(=O)(=O)N(C)CC(=O)Nc2ccccc2SC)cc1Cl	.	.	2.9	.	.
COCCn1c(-c2ccc(OC)cc2)cnc1SCC(=O)Nc1cccc2ccccc12	.	72	.	.	67
N#CC(c1cccc(Cl)c1)c1ncc(C(F)(F)F)cc1Cl (configuration not stated)	.	.	.	.	89
CCN(CC)S(=O)(=O)c1ccc(OC)nc1	.	.	.	.	.
COc1cc2c3nnc(-c4ccc(F)cc4)c-3cn(Cc3ccccc3)c2cc1OC	.	.	.	.	.
O=S(=O)(Nc1cccnc1)c1ccc(C2CCCCC2)cc1	.	.	.	.	.
O=C(O)/C=C\C(=O)Nc1ccccc1C(=O)NCc1ccccc1	.	/	/	/	/
COc1ccc(S(=O)(=O)N(C)c2ccc(C(=O)N3CCC(C(N)=O)CC3)cc2)cc1	.	50	.	.	.
CCOC(=O)c1nnn(-c2nonc2N)c1C	.	.	.	.	.
CCn1nnnc1SCC(=O)c1ccc(C)cc1	.	/	/	/	/
COc1ccccc1NC(=O)Nc1ccnn1Cc1cccs1	.	.	.	.	63.0

High-throughput results as filed in PubChem BioAssay.
